PINK1 modulator = changes PINK1 expression. 410,000 compounds, 0.2% hits. PINK1 immunofluorescence, high-content cytometry, 24 h. Potency, µM (titrated, usually from 76.6 µM), without a hit: top-dose activation (PINK1 increase), usual class: activators; active = well fitted activation curve with a large enough effect; inconclusive = small, poorly fitted or top-dose-only effect; cell line not stated here; also: % of control where 0% means no effect; nearly all actives have a fitted effect of over 65% in size
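A stable cell line was treated with compounds at 5 concentrations for 24 hours, with CCCP as control. PINK1 levels and mitochondrial localization were measured by immunofluorescence with mitochondrial, cell and nuclear markers after fixation, read by laser-scanning cytometry.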
Gal4-VP16 FLuc = inhibits Gal4-VP16 luciferase reporter, ROR gamma counter-screen | Drosophila S2 Gal4-VP16 UAS-luciferase, luminescence, 20 h | Potency, µM (top dose mostly 53.6 µM), without a hit: at the highest dose activity, negative = inhibition, most hits filed as inhibitors | 310,000 compounds, 3.5% hits | AID 2546;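 also: Gal4-VP16 expression switched on by copper sulfate through the metallothionein promoter; % is scaled to controls: 0 for no effect and ±100 for the full control effect; nearly all actives have a fitted effect of over 50% in size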
ClpP mod = qHTS Assay for Activators of ClpP. 340,000 compounds, 1.9% hits. purified B. subtilis ClpP, FRET peptide cleavage, 20 min. Potency, µM (titrated, usually from 57.5 µM), for the others: at the top dose activity change, negative = active. ATP-dependent Clp protease proteolytic subunit (Bacillus subtilis (strain 168)), P80244. AID 651965, 2013; active = well fitted falling curve with a large enough effect; inconclusive = small, poorly fitted or top-dose-only effect; inactive = no such curve, though single readings can be large or run the other way; also: the source files actives as falling curves though it sought activators and does not explain the sign; nearly all actives have a fitted effect of over 65% in size
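ClpP 10 microg/mL final, pH 8 Tris/KCl buffer with BSA, glycerol, Tween-20; compound pinned in; FRET-FV substrate; RT 20 min; Ex320/Em430; ΔFRET vs ADEP 5.8 microM, DMSO, no enzyme.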
RORgamma inh = ROR gamma (mouse) transcription inhibition; P51450; 310,000 compounds, 5.4% hits; Drosophila S2 Gal4-RORgamma UAS-luciferase reporter, 20 h; Potency, µM (highest dose often 53.6 µM), for inactives: at the highest dose activity change, negative = inhibition, hits mostly inhibitors; AID 2551; also: % is scaled to controls: 0 for no effect and ±100 for the full control effect; nearly all actives have a fitted effect of over 60% in size
Target sequence (P51450 whole entry, looked up, the tested form may be a part): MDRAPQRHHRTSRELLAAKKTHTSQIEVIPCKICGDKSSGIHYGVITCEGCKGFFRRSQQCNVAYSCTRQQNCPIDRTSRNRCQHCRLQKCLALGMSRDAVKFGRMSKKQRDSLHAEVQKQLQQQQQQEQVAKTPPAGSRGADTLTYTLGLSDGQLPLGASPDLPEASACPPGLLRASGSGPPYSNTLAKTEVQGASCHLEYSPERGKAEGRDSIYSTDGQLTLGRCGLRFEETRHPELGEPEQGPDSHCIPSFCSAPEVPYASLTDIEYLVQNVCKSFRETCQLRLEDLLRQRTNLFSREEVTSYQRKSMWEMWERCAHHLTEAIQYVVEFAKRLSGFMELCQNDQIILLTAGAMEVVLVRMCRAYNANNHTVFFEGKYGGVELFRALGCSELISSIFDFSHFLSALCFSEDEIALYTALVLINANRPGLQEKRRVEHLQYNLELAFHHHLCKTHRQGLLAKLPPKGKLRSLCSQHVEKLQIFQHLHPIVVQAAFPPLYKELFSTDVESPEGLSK
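ROR gamma transcriptional activity was tracked as Gal4-UAS luciferase output in stably transfected Drosophila Schneider cells, with compound added 1 hr before 700 uM copper sulfate induction and a 20 hr ambient-temperature incubation.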
Epigenetic derep = regulators of epigenetic silencing causing reporter derepression in mouse cells | 280,000 compounds, 0.2% hits | murine LDR cells, GFP reporter derepression, 30 h | Potency, µM (series often up to 53.9 µM), without a hit: at the highest dose GFP activation, most hits filed as activators; also: % of control where 0% means no effect; nearly all actives have a fitted effect of over 60% in size
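In this reporter-derepression format, murine cells bearing a silenced integrated CMV-GFP locus incubate with test compound (30 h, 37 C), then are washed and imaged; fluorescent objects of 20–120 um count as induced cells.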
Sfp PPTase inh = Sfp phosphopantetheinyl transferase inhibition; Q9F4F7; Biochemical Sfp PPTase activity, qHTS; Potency, µM, inactives show largest response in the series, negative = inhibition, usual class: inhibitors; 310,000 compounds, 3.5% hits; AID 1490;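 also: the enzyme is Sfp with the accession as filed and its product quenches rhodamine fluorescence; 0% = enzyme reaction without inhibitor and -100% = no enzyme wells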
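Step 1, compound plus 15 nM Sfp-PPTase, 15 min, room temperature. Step 2, add rhodamine-CoA (5 uM) and BHQ-2-YbbR (12.5 uM). Step 3, read 525/598 nm fluorescence at 0 and 30 min.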
Numbers without * were called inactive; ? = inconclusive; . = no result given; ! = not confirmed by another sample; [ ] = another dose, or the depositor's remark. Hits are enriched below; roughly 8.1% of the tested compounds scored in any of these assays. Unless noted, calls follow the shape of the dose curve; as a rule, active = well fitted curve in the direction sought with a large enough effect; inconclusive = small, poorly fitted or top-dose-only effect, or another doubt; inactive = no such curve, though single readings can be large; an effect the other way counts as inactive or inconclusive. Potency is read from the fitted curve at half-maximal effect.

SMILES | PINK1 modulator | Gal4-VP16 FLuc | ClpP mod | RORgamma inh | Epigenetic derep | Sfp PPTase inh
CCOc1ccc(CCNC(=O)c2ccc3c(c2)c(C)c(C)n3C)cc1 | -2% | . | ? | . | -1% | .
O=c1cnc2cnc(OCc3ccccc3)nc2n1Cc1ccc(F)cc1 | 0% | 2% | . | -4% | . | -4%
O=C(O)c1ccc(NC(=O)c2cc3c([nH]c2=O)CCCC3=O)cc1 | -1% | . | ? | . | . | .
O=C(Cn1cc(S(=O)(=O)Cc2ccccc2F)c2ccccc21)Nc1ccc(F)c(Cl)c1 | 35µM* | . | -4% | . | -1% | .
Cc1ccc(S(=O)(=O)CC2CSc3nc4ccccc4n32)cc1 (stereo not drawn) | -3% | 1.1µM* | 1% | ? | 1% | -2%
Cc1ccc(-c2cn3c(n2)sc2cc(C(=O)NCCCc4ccccc4)ccc23)c(C)c1 | 7% | . | 5% | . | 1% | .
Cc1cc(NS(=O)(=O)c2ccccc2)cc(Cl)c1O | 5% | -87% | 3% | 25% | -12% | 79µM*
O=C(NC(=S)Nc1ccccc1N1CCCC1)c1cccs1 | 4% | 16µM* | -2% | 4.5µM* | 0% | ?
CCC(C)(C)n1nnnc1C(c1ccccc1OC)N1CCN(C(=O)c2ccco2)CC1 (stereo not drawn) | 0% | 18% | 1% | 7% | . | 11%
Cc1ccc(OCC(=O)N/N=C/c2cn(C)c3ccccc23)cc1 | 4% | -4% | 0% | -39% | 0% | 1%
COc1ccc(OC)c(/C=C/c2sc3ccccc3[n+]2C)c1 | 5% | . | 1% | . | . | .
CCC1=NN(C(=O)Cc2ccc([N+](=O)[O-])cc2)C(O)(C(F)(F)F)C1 (stereo not drawn) | 0% | 10% | 1% | ? | 0% | 14%
S=c1[nH]nc(-c2ccccc2Cl)n1CC1CCCO1 (stereo not drawn) | -1% | -7% | -1% | -8% | -3% | ?
COc1ccc(S(=O)(=O)NN(C)c2ncc(C(F)(F)F)cc2Cl)cc1 | 0% | ? | 1% | 4µM* | 4% | -3%
O=C(NN1C(=O)C2C3C=CC(O3)C2C1=O)c1cccc(O)c1 (stereo not drawn) | 1% | -1% | 5% | -3% | 0% | 45µM*
Fc1ccccc1-n1cc(-c2ccccc2)[nH]c1=S | 0% | 16µM* | 1% | 2.5µM* | 0% | -23%
N#Cc1ccc(NC(=O)c2cc(-c3cccs3)on2)cc1 | -1% | -2% | . | 2% | -3% | 6%
CC1(NC(=S)Nc2ccc(NC(=S)NC3(C)CCS(=O)(=O)C3)cc2)CCS(=O)(=O)C1 (stereo not drawn) | 2% | -15% | -2% | -4% | 2% | 0%
NC(=O)c1sc2nc(-c3cccs3)ccc2c1N | 0% | -12% | 4% | 32% | . | -13%
O=C1C=C(N2CCCCC2)c2ccccc2C1=O | -2% | . | 0% | . | . | .
O=c1cc(-c2ccc(F)cc2F)[nH]c2ccccc12 | . | -2%[96.6 µM] | . | 8.9µM*! | 5%[96.6 µM] | 16%
O=C(N/N=C/c1c[nH]c2ccccc12)c1ccccc1Cl | 2% | 30% | 0% | 4% | . | 11%
Cn1c(SCC(=O)N/N=C/c2ccc([N+](=O)[O-])s2)nnc1-c1ccc(Cl)cc1 | ? | 18µM* | 1% | ? | ? | -5%
Cc1cccc(-n2nc3c(c2NC(=O)c2ccco2)CS(=O)C3)c1C (stereo not drawn) | 0% | 2% | . | 3% | -2% | 16%
CCN(CC)c1nc(=S)nc(NC(C)(C)C)[nH]1 | 1% | 3.2µM* | -4% | 1.3µM* | -3% | 8%
c1ccc(-c2nc(N3CCN(c4ccccc4)CC3)nc(-n3ccnc3)n2)cc1 | 13%[38.3 µM] | 16µM* | -6% | 13µM* | 1% | ?
COc1ccc(CN2C(=O)N(c3ccc(F)cc3)C(=O)C2CC(=O)Nc2ccccc2)cc1 (stereo not drawn) | 0% | . | -1% | . | -2% | .
Cc1cccn2c(=O)c(C(=O)NC3CCCCC3C)c(O)nc12 (stereo not drawn) | 12% | . | 28µM* | . | . | .
